Results filed as inconclusive are left out. Entries that show only a call come without a potency. Values without a mark were called inactive. The source made the active and inactive calls. The call rests on the fitted dose curve; in most records, active means well fitted inhibition curve with a large enough effect; inconclusive means small, poorly fitted or top-dose-only effect; inactive means flat fitted curve, though single readings scatter.
Target: Aldehyde dehydrogenase, mitochondrial (Homo sapiens) (UniProt P05091)
Assay: qHTS for Inhibitors of the Aldehyde Dehydrogenase Family (ALDH2) Primary screen (AID 2061308); further: nearly all actives have a fitted effect of over 55% in size
Details: ALDH2 enzyme inhibition qHTS, 1536-well; series mostly up to 56 µM

Row | Compound | Potency | activity change, negative = inhibition
1 | NC(=O)C1CCN(c2nc(-c3ccc4c(c3)OCCCO4)cs2)CC1 | inactive | –
2 | Cc1ccc(NS(=O)(=O)c2cc3c(cc2NCC(C)(C)O)NC(=O)CC3)cc1C | inactive | –
3 | COc1cccc(C)c1NC(=O)C(OC(=O)CNC(=O)c1ccccc1)c1ccccc1 (stereo not given) | inactive | –
4 | O=C(CNC(=O)c1cccc(Cl)c1)OC(C(=O)Nc1cc(C(F)(F)F)ccc1Cl)c1ccccc1 (stereo not given) | inactive | –
5 | O=C(Nc1nnc(-c2ccncc2)s1)Nc1cccc2ccccc12 | inactive | –
6 | O=C(OCC#CCSc1nnc(-c2ccc(F)cc2)o1)c1ccc(F)cc1 | inactive | –
7 | Cc1cc(N[S+](=O)([O-])c2ccc(NC(=O)Cc3ccc(Cl)c([N+](=O)[O-])c3)cc2)no1 | inactive | –
8 | N#Cc1cc(NC(=O)Nc2nnc(-c3ccncc3)s2)ccc1-c1ccc[nH]1 | inactive | –
9 | C[C@@H]1CN(c2c(F)c(F)c3c(=O)c(C(=O)O)cn(C4CC4)c3c2F)C[C@H](C)N1 | – | -0.742% [at 11.2 µM]
10 | Cc1cc2c(s1)c1cnn(Cc3cc(Cl)ccc3F)c(=O)c1n2C | inactive | –
11 | FC(F)(F)c1cccc(N2CCN(C(=S)Nc3ccncc3)CC2)c1 | inactive | –
12 | O=C1CCCC2=C1C(c1[nH]ncc1Cl)NC(=NCc1cccs1)N2 (stereo not given) | inactive | –
13 | CCN1CCCC1Cn1c(-c2ccccc2)nc2c(N(CCOC)CCOC)nc(C)nc21 (stereo not given) | inactive | –
14 | Cc1cc2c(s1)c1cnn(Cc3cc(F)c(F)cc3F)c(=O)c1n2C | inactive | –
15 | COc1cc(OC)cc(-c2nnc3n2N=C(c2cc(OC)ccc2OC)CS3)c1 | inactive | –
16 | Cn1nnnc1Sc1ncnc2scc(-c3ccccc3Cl)c12 | inactive | –
17 | Cc1ccc(S(=O)(=O)Nc2cnccc2C(=O)Nc2nc(-c3ccc(Cl)cc3)cs2)cc1 | inactive | –
18 | NC(=O)c1cccc(-c2noc(-c3ccccc3C(F)(F)F)n2)c1 | inactive | –
19 | COc1ccccc1OCCN1CC(COc2cccc3[nH]c4ccccc4c23)OCC1=O (stereo not given) | inactive | –
20 | COC(=O)c1ccccc1NC(=O)c1ccc(F)cc1 | inactive | –

Row | Compound | Potency | activity change, negative = inhibition
21 | Cc1ccc(S(=O)(=O)Nc2cnccc2C(=O)Nc2nc(-c3ccc(Cl)c(Cl)c3)cs2)cc1 | inactive | –
22 | Cc1cccc(-n2cnc3cc(C(=O)N4CCCCCC4)ccc32)c1 | inactive | –
23 | C=C1C(=O)O[C@H]2[C@H]1CC/C(C)=C/CC[C@@]1(C)O[C@@H]21 | inactive | –
24 | O=C(Cn1cc(CNC(=O)c2ccccc2)nn1)Nc1cc(C(F)(F)F)ccc1Cl | inactive | –
25 | Cc1ccnc(NC(=S)N2CCc3ccccc3C2)c1 | inactive | –
26 | CCOC(=O)c1cccc(NS(=O)(=O)c2ccc(NC(=O)Cc3ccc(Cl)c(Cl)c3)cc2)c1 | inactive | –
27 | COc1cccc(-c2ccc3ncnc(NCc4cccc(F)c4)c3c2)c1 | inactive | –
28 | O=C(CCCc1ccccc1)NC(c1ccco1)c1cc(Cl)c2cccnc2c1O (stereo not given) | inactive | –
29 | O=C(Cc1ccc(Cl)c(Cl)c1)Nc1ccc([S+](=O)([O-])Nc2cccc([N+](=O)[O-])c2)cc1 | inactive | –
30 | N=c1c2c(ccn1-c1ccccc1)Oc1ccc3ccccc3c1C2c1ccccc1 (stereo not given) | inactive | –
31 | COC(=O)c1nc(Nc2cc(F)cc(F)c2)nc(NC2CCCC2)n1 | inactive | –
32 | O=C1NS(=O)(=O)C(c2ccccc2)C1c1ccccc1 (stereo not given) | inactive | –
33 | O=C(/C=C/c1ccc(C(F)(F)F)cc1)Nc1cccc([S+](=O)([O-])Nc2ccccc2F)c1 | inactive | –
34 | CCCCNc1nc(C)nc2c1nc(-c1ccccc1)n2CCN(C)C | inactive | –
35 | COc1ccc(NS(=O)(=O)c2ccc(C)cc2)c(C(=O)Nc2nc(-c3ccccc3)cs2)c1 | inactive | –
36 | Cc1sc(NC(=O)Cc2ccc3c(c2)OCO3)nc1-c1ccc2c(c1)CCN2C(=O)c1ccccc1C(F)(F)F | inactive | –
37 | CC(=O)Nc1sc2c(c1-c1nc3ccccc3s1)CCNC2 | inactive | –
38 | O=C(O)c1ccc(O)c2ncc(N3CCC(N4CCOCC4)C3)cc12 (stereo not given) | inactive | –
39 | Cc1cc(NC(=S)N2CCN(c3cccc(C(F)(F)F)c3)CC2)nc2ccccc12 | inactive | –
40 | O=C(O)C1C2C(=O)N(c3ccccc3)C[C@@]23C=C[C@@H]1O3 (stereo not given in full) | inactive | –

— PubChem BioAssay (NCATS)
